# Rows were chosen to be rich in hits. Some 6.9% of all compounds tested hit in one or more screens of this group.
# MPTP block: blocks calcium-induced mitochondrial swelling; isolated mouse mitochondria, Ca2+ swelling absorbance, 30 min; actives 1.4% (n = 360,000); AID 602449; inhibition, % at 10 µM;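 active = inhibition of 50% or more, scaled per plate between neutral and stimulator controls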;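 also: 0% = DMSO wells given calcium and 100% = 1 mM EGTA wells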
# SKKanGAS inh: SKKanGAS growth inhibition. actives 1.3% (n = 300,000). inhibition, % at 7.5 µM. S. pyogenes SKKanGAS, kanamycin growth, BacTiter-Glo, 6 h;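 active = mean replicate score, as percent of positive control median, at least 50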;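 also: strain carries kanamycin resistance gene driven by streptokinase promoter and grows in 40 µg/ml kanamycin; loss of luminescence reflects streptokinase promoter inhibition or plain growth inhibition; 0% = median of DMSO wells and 100% = positive control at its reference dose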
# Beta apoptosis: blocks beta cell apoptosis; INS-1E cytokine-induced death, ATP luminescence, 48 h; percent of positive-control rescue, neutral wells zero; protection from apoptosis, % (concentration not given with the values); actives 0.8% (n = 300,000);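 active = Every replicate reaches about 75%, or at least half do and their mean reaches it too, limit read from the data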;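 also: 0% = cytokine-treated negative control wells and 100% = positive control rescue; higher means more ATP so stronger rescue from cytokine killing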
# Mdm2 MdmX PPI: disrupts the human Mdm2-MdmX interaction. actives 3% (n = 330,000). SaOS-2 split-luciferase Mdm2/MdmX complementation, luminescence. inhibition, % at 8 µM. O15151+Q00987;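 active = inhibition of at least 50% at 8 µM in the primary screen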
# Target sequence (O15151 whole entry, looked up): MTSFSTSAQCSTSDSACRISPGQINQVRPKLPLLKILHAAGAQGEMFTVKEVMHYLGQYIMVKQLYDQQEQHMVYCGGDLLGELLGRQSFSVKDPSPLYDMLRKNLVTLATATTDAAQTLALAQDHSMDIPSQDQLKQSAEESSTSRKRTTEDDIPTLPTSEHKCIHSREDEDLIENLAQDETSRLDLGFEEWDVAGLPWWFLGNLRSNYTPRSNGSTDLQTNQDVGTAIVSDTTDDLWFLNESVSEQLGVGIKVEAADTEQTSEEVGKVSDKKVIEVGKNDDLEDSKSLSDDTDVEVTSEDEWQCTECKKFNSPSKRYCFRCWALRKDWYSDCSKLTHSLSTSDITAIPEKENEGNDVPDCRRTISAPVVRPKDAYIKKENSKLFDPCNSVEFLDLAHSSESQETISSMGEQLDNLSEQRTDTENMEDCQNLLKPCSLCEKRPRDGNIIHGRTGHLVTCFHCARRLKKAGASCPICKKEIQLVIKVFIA
# Target sequence (Q00987 whole entry, looked up): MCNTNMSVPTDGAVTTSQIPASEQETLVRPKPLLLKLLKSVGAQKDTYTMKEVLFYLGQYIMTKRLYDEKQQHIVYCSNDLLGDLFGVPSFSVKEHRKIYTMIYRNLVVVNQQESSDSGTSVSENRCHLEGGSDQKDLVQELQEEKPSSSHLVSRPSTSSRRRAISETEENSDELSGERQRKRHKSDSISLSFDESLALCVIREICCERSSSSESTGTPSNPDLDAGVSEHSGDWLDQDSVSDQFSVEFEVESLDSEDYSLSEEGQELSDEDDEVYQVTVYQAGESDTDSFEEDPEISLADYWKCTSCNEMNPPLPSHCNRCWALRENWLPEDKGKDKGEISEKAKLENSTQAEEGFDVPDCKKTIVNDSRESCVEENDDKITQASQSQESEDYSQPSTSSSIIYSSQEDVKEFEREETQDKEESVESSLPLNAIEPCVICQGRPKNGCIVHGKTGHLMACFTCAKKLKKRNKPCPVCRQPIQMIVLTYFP
# CSC inhib: blocks cancer stem cells; cancer stem cell-like cells viability, luminescence; inhibition, % at 7.5 µM; actives 1.1% (n = 300,000); in the data active = inhibition above about 75%; tested in HMLE shEcad cells
# NR3A LBD binder: NR3A (human) ligand-binding domain modulation | NR3A LBD differential scanning fluorimetry, Tm shift; 0% = protein alone, 100% = glycine-bound protein | Tm shift relative to glycine control, % at 25 µM | actives 2.5% (n = 340,000);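 active = melting temperature shift of at least 10% of the positive control shift, at one fixed dose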
# Mdm2-MdmX conf: human Mdm2/MdmX binding inhibition, confirmed. inhibition, % at 8 µM. shares compounds with Mdm2 MdmX PPI. actives 55% (n = 10,000). luminescent assay; in the data active = inhibition above about 40%
# FLuc counter: inhibits full-length luciferase, flagging false Mdm2/MdmX hits; shares compounds with Mdm2 MdmX PPI; SaOS-2 full-length luciferase counterscreen, luminescence; inhibition, % at 8 µM; actives 77% (n = 6,200); AID 504607;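 active = mean inhibition at 8 µM reaching about 37%, which flags the compound as non-specific, limit read from the data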;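 also: p53-null SaOS-2 cells with luciferase driven by a doxycycline-inducible promoter; compound on cells about two nights before reading with doxycycline added after day one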
# Starred values were filed as active, the others as inactive; . = no result given.
SMILES,MPTP block,SKKanGAS inh,Beta apoptosis,Mdm2 MdmX PPI,CSC inhib,NR3A LBD binder,Mdm2-MdmX conf,FLuc counter
Oc1cccc(NC(=S)Nc2cccnc2)c1,-1,-3,-4,11,-4,-16,.,.
CN1CCN(CCCNC(=O)c2cc3c(=O)n(C)c4ccccc4c3s2)CC1,-3,-2,18,54*,6,-2,32,.
CC(=O)c1ccc(N2CCN(C(=O)c3cc(-c4ccncc4)nc4ccc(Cl)cc34)CC2)cc1,-1,1,3,63*,1,-2,30,.
Cc1[nH]c2ccccc2c(=O)c1C(=O)/C=C/c1ccccc1,2,7,25,100*,61,0,100*,52*
C=CCNC(=S)NNc1nc2c(c(=O)[nH]1)C1(CCCC1)Cc1ccccc1-2,11,-17,-27,4,6,-2,.,.
CN1CCC(NCCC(c2ccc(F)cc2)c2ccc(Cl)cc2)CC1 (centres undefined),4,17,22,100*,35,.,98*,59*
Cc1ccc(NC(=O)c2cc(CC(C)C)nc3ccccc23)cc1,1,0,-3,82*,-5,1,84*,55*
Cc1ccc2c(c1)N(CC(=O)NC1CCCC1)C(=O)c1cccnc1O2,0,11,-5,5,-7,-2,.,.
Cc1noc2ncnc(Sc3c(Cl)cccc3Cl)c12,0,16,-26,54*,11,-1,20,.
CC(C)(C)OC(=O)NCCCC[C@H](NC(=O)c1[nH]cnc1C(=O)Nc1ccc(Cl)cc1)C(=O)OC(C)(C)C,-1,57*,32,56*,7,0,5,.
Cc1c(C(=O)Nc2ccc(F)cc2)oc2ccc(S(=O)(=O)N3CC(C)CC(C)C3)cc12 (centres undefined),16,15,53,64*,23,-13,39,69*
COc1cccc(C(=O)OCC(=O)Nc2ccc(N3CCOCC3)cc2)c1,1,.,-4,16,.,-2,.,.
CCn1c(C)cc(C(=O)COC(=O)c2ccccc2[N+](=O)[O-])c1C,-1,.,32,96*,7,0,96*,53*
CC(=O)c1c(C(C)=O)c(C)n(-c2cccc([N+](=O)[O-])c2)c1C,-2,1,0,4,7,0,.,.
Cc1ccc(S(=O)(=O)N(Cc2ccc(C(F)(F)F)cc2)C(=O)N2CCN(C)CC2)cc1,-1,-2,.,-1,-12,2,.,.
C=C1C(=O)[C@@]23[C@H](O)C[C@@H]4C(C)(C)CC[C@H](O)[C@]4(C)[C@@H]2C[C@H](O)[C@@H]1[C@H]3O,0,6,-62,83*,57,-3,15,.
Cc1nc2ccccc2c(=O)n1/N=C/c1c(O)ccc2oc3c(c12)CCCC3,0,22,93*,63*,82*,1,38,50*
CCCc1cnc(NCCNCC(O)COc2ccc(Cl)c(Cl)c2)nc1 (centres undefined),-1,7,22,56*,10,-5,24,.
COc1ccc(CNc2ccc([N+](=O)[O-])cc2C)cc1,2,-2,-3,20,21,-7,.,.
COc1cc2ncc(S(=O)(=O)c3ccccc3)c(N3CCCC(C)C3)c2cc1OC (centres undefined),0,44,11,51*,9,15*,18,.
O=C(c1c(Cl)cccc1Cl)N1CCN(c2ncccn2)CC1,0,8,0,-34,8,-3,.,.
O=C(NCCC(F)(F)F)C1Cc2c(-c3ccc(Cl)cc3)ccnc2O1 (centres undefined),0,.,.,.,.,.,.,.
CCOC(=O)Cn1c(S(=O)(=O)Cc2cccc(F)c2)nc(-c2ccccc2)c1-c1ccccc1,-2,-1,31,81*,29,8,56*,67*
CCN(CC)CCNC(=O)c1cc2c(s1)-c1ccccc1SC2,2,-9,41,64*,51,2,48*,79*
COc1cc(NC(=O)c2cccc3c2C(=O)N(C2CCCCC2)C3)cc(OC)c1OC,0,29,8,78*,8,-7,43*,61*
SMILES,MPTP block,SKKanGAS inh,Beta apoptosis,Mdm2 MdmX PPI,CSC inhib,NR3A LBD binder,Mdm2-MdmX conf,FLuc counter
Cn1c(C(=O)NCCCN2CCN(c3ccccc3F)CC2)cc2c(=O)n(C)c3ccccc3c21,-1,10,0,58*,3,3,28,.
COc1ccc2cc3c(N)nn(C(=O)C4CCC(C(C)(C)C)CC4)c3nc2c1 (centres undefined),30,93*,-27,94*,59,0,88*,11
COc1ccccc1OCC(=O)N/N=C/c1c(O)ccc2ccccc12,2,32,2,82*,48,.,78*,28
CCN1CCN(c2ccc(S(=O)(=O)N3CCOCC3)cc2NC(=O)/C=C/c2ccc([N+](=O)[O-])cc2)CC1,0,-8,6,100*,.,-2,48*,64*
CC(=O)Oc1ccc(C(=O)Nc2cccc(C(=O)c3cccc(NC(=O)c4ccc(OC(C)=O)cc4)c3)c2)cc1,-2,9,3,79*,27,0,37,86*
COc1cc2c(c(OC)c1OC)-c1ccc(NC(=O)c3ccccc3)c(=O)cc1[C@@H](NC(C)=O)CC2,-1,8,18,57*,45,0,65*,63*
COc1ccc(C(=O)N2CCN(C3CCN(Cc4ccccc4)CC3)CC2)cc1OC,-1,-4,0,0,-4,-2,.,.
O=C(Nc1nnc(-c2ccncc2)o1)c1ccccc1,-3,-7,3,8,12,2,.,.
COc1cc(C(=O)NC(=S)N(CCc2ccccc2)CCc2ccccc2)cc(OC)c1OC,2,90*,.,52*,49,-3,53*,50*
N#CC1=C(N)Oc2cc(N)ccc2C1c1cc(Br)cs1 (centres undefined),1,3,19,58*,60,-9,29,.
C=CCC[C@@H](Cc1ccc(F)cc1)C(=O)OC[C@@H](NC(=O)[C@@H](CC=C)CC(=O)N(CCO)Cc1ccccc1)c1ccccc1,-2,.,1,88*,.,-9,9,.
CCN(CC)C(=O)C1CCCc2c1[nH]c1ccc(Cl)cc21 (centres undefined),-1,6,-1,84*,9,-3,72*,35
Cn1nnnc1Sc1ncnc2scc(-c3ccsc3)c12,0,.,-4,100*,.,1,85*,53*
CN(NS(=O)(=O)c1ccc(Cl)cc1)c1nc(C(F)(F)F)nc2ccccc12,7,-2,26,-16,60,-22,.,.
COc1ccccc1N1CCN(Cc2ccc(O)c3ncccc23)CC1,-1,43,139*,77*,.,1,67*,21
CCOC(=O)C1CCN(c2cc3c(cc2NC(=O)c2ccc(OC)c(OC)c2)n(C)c(=O)n3C)CC1,-1,28,21,65*,-11,1,26,.
Cc1cc(N2CCN(c3ccc([N+](=O)[O-])c4cccnc34)CC2)c2ccccc2n1,21,1,9,94*,2,-2,80*,55*

# Source: PubChem BioAssay
